Test [1] concerns the target Cytochrome P450 1A2 (Homo sapiens) (UniProt P05177). Briefly: p450-cyp1a2 (AID 410; calls by dose curve; note: potency is the fitted concentration of half-maximal effect). Summed up: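 Read-out is luminescence from luciferin produced by CYP1A2 demethylation of Luciferin-ME (100uM, at Km). Detection reagent stopped the 60 min NADPH-dependent reaction; signals were normalized to 57 uM furafylline.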
The target in test [2] is Glucocorticoid receptor (Homo sapiens) (UniProt P04150). Briefly: GR-GFP Redistribution (AID 450;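 active = compounds whose dose series gives a full or clear partial fitted curve of increased nuclear translocation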; note: potency is the fitted concentration of half-maximal effect). The note with it: U2OS GR-GFP nuclear translocation, laser cytometry, 2 h.
Chain of Glucocorticoid receptor (Homo sapiens) (P04150 whole entry, looked up, the tested form may be a part): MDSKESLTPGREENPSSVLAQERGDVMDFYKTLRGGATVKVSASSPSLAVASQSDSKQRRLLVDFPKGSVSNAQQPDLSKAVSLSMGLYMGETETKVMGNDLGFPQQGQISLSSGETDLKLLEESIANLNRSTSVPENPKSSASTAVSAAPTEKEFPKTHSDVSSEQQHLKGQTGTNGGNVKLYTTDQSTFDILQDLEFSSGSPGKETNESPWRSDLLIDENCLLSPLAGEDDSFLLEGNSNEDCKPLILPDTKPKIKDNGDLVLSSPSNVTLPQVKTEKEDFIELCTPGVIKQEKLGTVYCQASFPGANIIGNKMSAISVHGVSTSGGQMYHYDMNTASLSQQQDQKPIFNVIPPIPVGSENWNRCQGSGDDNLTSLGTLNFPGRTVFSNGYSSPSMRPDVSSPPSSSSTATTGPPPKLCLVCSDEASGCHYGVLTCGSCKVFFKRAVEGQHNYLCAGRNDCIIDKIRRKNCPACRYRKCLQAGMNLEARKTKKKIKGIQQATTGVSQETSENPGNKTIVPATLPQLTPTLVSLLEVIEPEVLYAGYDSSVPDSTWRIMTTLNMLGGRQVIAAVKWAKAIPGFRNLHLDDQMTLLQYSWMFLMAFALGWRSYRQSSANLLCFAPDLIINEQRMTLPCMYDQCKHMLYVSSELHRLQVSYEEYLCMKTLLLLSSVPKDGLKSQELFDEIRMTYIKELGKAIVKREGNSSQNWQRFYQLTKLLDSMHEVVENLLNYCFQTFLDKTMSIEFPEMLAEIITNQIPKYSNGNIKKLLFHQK
Test [3] shares this target. The experiment in a line: GR-EFC Redistribution (AID 451; calls by dose curve; note: potency is the fitted concentration of half-maximal effect). The note with it: CHO-K1 GR-EFC translocation, beta-gal luminescence, 2 h. In a few lines: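 CHO-K1 cells stably expressing nuclear-localized β-gal enzyme acceptor and GR fused C-terminally to the enzyme donor fragment; ligand-driven nuclear translocation restores β-gal by complementation. Compounds titrated up to 46 uM final, 2 h at 37 °C; luminescence read.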

For test [4], the target named is Cytochrome P450 2D6 (Homo sapiens) (UniProt P10635). The experiment in a line: qHTS Assay for Inhibitors and Substrates of Cytochrome P450 2D6 (AID 891). Note: nearly all actives have a fitted effect of over 60% in size. Note: potency is the fitted concentration of half-maximal effect. Summed up:
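Luminescent read-out of luciferin formed by 5 nM human CYP2D6 demethylating 30 uM Luciferin-ME EGE (Km level) over 60 min at room temperature after NADPH regeneration addition. Data normalized to full inhibition by 1.43 uM quinidine.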

Test [5] is described as follows: Cell Viability - BJ (AID 421; calls by dose curve;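 note: potency is the fitted concentration of half-maximal effect; cells exposed to compound for 40 hours at 37 °C before readout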). As to conditions: BJ fibroblast viability, qHTS. Summed up:
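Cytotoxicity as drop in intracellular ATP (CellTiter-Glo, 20 min RT) after 40 hr compound exposure of BJ fibroblasts at 37 °C. Titrations scaled between DMSO and 100 uM tamoxifen, Hill-fitted for AC50.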
A general note: qHTS replaces the single test concentration by a dilution series.

The nature of test [6]: Cell Viability - MRC5 (AID 434; calls by dose curve;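 note: potency is the fitted concentration of half-maximal effect; cells exposed to compound for 40 hours at 37 °C; potency reflects cytotoxicity seen as loss of intracellular ATP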). As to conditions: MRC5 lung fibroblast viability, qHTS. Summed up: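 Decrease in intracellular ATP, quantified by luciferase light output, reflects compound toxicity toward MRC5 cells exposed for 40 hr in complete culture medium. Concentration-response curves, scaled between DMSO and 100 uM tamoxifen, gave AC50 values.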
Test [7] can be described thus: Cell Viability - SK-N-SH (AID 435; calls by dose curve;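 note: potency is the fitted concentration of half-maximal effect; compound exposure lasted 40 h at 37 °C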). The note with it: SK-N-SH neuroblastoma cell viability qHTS. In a few lines:
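Cells seeded at 1500 per well and incubated 5 hr at 37 °C. Compound added, then 40 hr at 37 °C. CellTiter-Glo added, 20 min at room temperature, luminescence read.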

A short description of test [8]: Cellular Toxicity (caspase-3) Renal Proximal Tubule (AID 667).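 Note: cells exposed to compound for 16 hours at 37 °C before detection; 0% = DMSO basal and 100% = 10 µM staurosporine.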 As to conditions: renal proximal tubule cells; at 91.7 µM (top of the series) unless noted. In a few lines: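 In qHTS format, rat primary proximal tubule cells seeded at 1000 per well are exposed to compounds for 16 hours at 37 °C. An increase in Caspase-Glo 3/7 luminescence indicates caspase activation.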

Test [9] has as its target Cytochrome P450 3A4 (Homo sapiens) (UniProt P08684). Briefly: qHTS Assay for Activators of Cytochrome P450 3A4 (AID 885). Note: nearly all actives have a fitted effect of over 65% in size. Summed up: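 Luminescent readout of luciferin formed from 25 uM Luciferin-PPXE (KM level) by 20 nM CYP3A4 in 200 mM KPO4, with 60 min NADPH-driven reaction at room temperature after 10 min compound exposure. Ketoconazole (57 uM) defined 100% inhibition.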

Test [10] can be described thus: MultiTox-Fluor Cytotoxicity Assay - LYMP1-002 - Live Cells (AID 955). Note: potency is the fitted concentration of half-maximal effect. Summed up:
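In this qHTS viability format, lymphoblastoid cells (LYMP1-002, human) received compound for 16 hr at 37 C. Fluorogenic GF-AFC cleavage by viable cells was detected at 405/510 nm after 1 h at room temperature.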

The nature of test [11]: MultiTox-Fluor Cytotoxicity Assay - LYMP1-003 - Live Cells (AID 962). Note: potency is the fitted concentration of half-maximal effect. Summed up:
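Human lymphoblastoid line LYMP1-003 in complete culture medium, treated 16 hr with titrated compounds. Viable cells quantified via cell-permeant GF-AFC substrate fluorescence; AC50 derived by Hill fitting.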

Test [12] can be described thus: Cell Viability - LYMP2-008 (AID 980). Note: nearly all actives have a fitted effect of over 60% in size. Note: potency is the fitted concentration of half-maximal effect. Summed up:
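Measured: ATP-dependent luminescence, proportional to viable cell number, in human lymphoblastoid cells treated 24 hr with compound in complete culture medium. Values are AC50s from Hill-equation modelling of qHTS titrations.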

Test [13] is described as follows: qHTS assay for small molecule agonists of the antioxidant response element (ARE) signaling pathway measured by Nrf2-dependant transcriptional activity - cell viability counter screen (AID 720653; active = well fitted curve in the direction sought with a large enough effect in the repeat runs; an effect the other way counts as inactive or inconclusive; note: potency is the fitted concentration of half-maximal effect; for max response: % is set by controls: 0 for no effect and ±100 for the full control effect). The note with it: ARE-bla HepG2 viability, CellTiter-Glo ATP luminescence, 16 h; max response: active compounds read low. Summed up: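 ARE-bla HepG2 cells (2,000/well) rested 5 hrs at 37C/5% CO2, then exposed to compounds in DMSO for 16 hrs. Viability was read in the same wells as intracellular ATP by luminescence, 30 min at room temperature after reagent addition.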

In test [14] the target is Mitogen-activated protein kinase 10 (Mus musculus) (UniProt Q61831). The experiment in a line: JNK3 AlphaScreen Assay (AID 530; active = well fitted curve in either direction with a large enough effect, not every such curve was filed as active;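 note: kinase came from lysate of stimulated human HepG2 cells; signal reports phosphorylation of biotinylated GST-cJun 1-79 at Ser73 with 10 µM ATP; % is set by controls: 0 for no effect and ±100 for the full control effect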). Summed up: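 Biotinylated GST-cJun(1-79) served as substrate for JNK3 in HepG2 lysates stimulated with IL-1beta and TNF-alpha. ATP was 10 uM final, pH 7.6. Ser73 phosphorylation was quantified by AlphaScreen (680 nm excitation).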
Test [15] has as its target Cytochrome P450 3A4 (Homo sapiens) (UniProt P08684). The experiment in a line: qHTS Assay for Inhibitors and Substrates of Cytochrome P450 3A4 (AID 884). Note: nearly all actives have a fitted effect of over 50% in size. Note: potency is the fitted concentration of half-maximal effect. In a few lines: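 Luminescent readout of luciferin produced by CYP3A4 (20 nM) dealkylation of Luciferin-PPXE, 25 uM (its KM). NADPH-driven reaction ran 60 min at RT after 10 min compound preincubation; data scaled to 57 uM ketoconazole as 100% inhibition.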

The target in test [16] is 3',5'-cyclic-AMP phosphodiesterase 4B (Homo sapiens) (UniProt Q07343). The experiment in a line: qHTS Assay for Inhibitors of PDE-IV (AID 607; active = well fitted activation curve with a large enough effect in the main read-out, with a control signal flat, not every such curve was filed as active; note: % of control where 0% means no effect). In a few lines:
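Cell-based read-out of cAMP via a modified cyclic nucleotide-gated channel and membrane potential dye (535/590 nm) in HEK293 cells expressing PDE4 endogenously. Compounds tested up to 22.9 uM final; 100 uM RO 20-1724 reference.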

In test [17] the target is Cytochrome P450 2C9 (Homo sapiens) (UniProt P11712). The experiment in a line: qHTS Assay for Inhibitors and Substrates of Cytochrome P450 2C9 (AID 883). Note: % is set by controls: 0 for no effect and ±100 for the full control effect; nearly all actives have a fitted effect of over 60% in size. Summed up:
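Human CYP2C9 (10nM) hydroxylated Luciferin-H (100uM, at its KM) to luciferin in 25mM KPO4. Compound was preincubated 10 min at 37C, then NADPH regeneration started a 60 min reaction at 37C. Luminescence was read after detection reagent, normalized to 57uM sulphaphenazole.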

Test [18] concerns the target Cytochrome P450 2C19 (Homo sapiens) (UniProt P33261). Briefly: qHTS Assay for Inhibitors and Substrates of Cytochrome P450 2C19 (AID 899). Note: % is set by controls: 0 for no effect and ±100 for the full control effect; nearly all actives have a fitted effect of over 60% in size. In a few lines: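 Human CYP2C19 (5nM) with Luciferin-H EGE at 10uM (its KM) in 50mM KPO4 was preincubated with compound for 10 min at 37C. NADPH regeneration started a 60 min 37C reaction. Luciferin was read by luminescence, normalized to 57uM ketoconazole.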

Values joined by “and” are separate entries in the source; they are usually repeats but may differ in a detail not shown here. Equal entries are not always repeated. Values without a mark were called inactive. Records with an inconclusive call do not appear. Some structures have more than one record in an assay (separate samples or runs), and their calls can disagree. Active and inactive are the calls of the source. Unless noted, calls come from the whole dose curve; as a rule, active = well fitted curve in the direction sought with a large enough effect; inconclusive = small, poorly fitted or top-dose-only effect, or another doubt; inactive = no such curve, though single readings can be large; an effect the other way counts as inactive or inconclusive.

Chain of Cytochrome P450 3A4 (Homo sapiens) (P08684 whole entry, looked up): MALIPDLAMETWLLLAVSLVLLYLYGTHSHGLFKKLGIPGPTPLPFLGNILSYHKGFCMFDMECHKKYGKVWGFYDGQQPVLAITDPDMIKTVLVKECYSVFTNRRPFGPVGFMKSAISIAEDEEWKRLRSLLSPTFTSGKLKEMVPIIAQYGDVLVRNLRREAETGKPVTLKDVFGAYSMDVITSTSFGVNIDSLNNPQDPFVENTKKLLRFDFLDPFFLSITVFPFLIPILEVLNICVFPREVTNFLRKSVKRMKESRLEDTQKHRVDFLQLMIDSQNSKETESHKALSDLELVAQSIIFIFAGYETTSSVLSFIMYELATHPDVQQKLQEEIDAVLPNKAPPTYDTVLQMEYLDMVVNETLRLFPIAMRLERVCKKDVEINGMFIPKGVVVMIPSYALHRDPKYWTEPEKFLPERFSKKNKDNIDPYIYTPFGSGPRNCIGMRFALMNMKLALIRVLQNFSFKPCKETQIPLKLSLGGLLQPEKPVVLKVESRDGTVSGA
Chain of Cytochrome P450 2D6 (Homo sapiens) (P10635 whole entry, looked up): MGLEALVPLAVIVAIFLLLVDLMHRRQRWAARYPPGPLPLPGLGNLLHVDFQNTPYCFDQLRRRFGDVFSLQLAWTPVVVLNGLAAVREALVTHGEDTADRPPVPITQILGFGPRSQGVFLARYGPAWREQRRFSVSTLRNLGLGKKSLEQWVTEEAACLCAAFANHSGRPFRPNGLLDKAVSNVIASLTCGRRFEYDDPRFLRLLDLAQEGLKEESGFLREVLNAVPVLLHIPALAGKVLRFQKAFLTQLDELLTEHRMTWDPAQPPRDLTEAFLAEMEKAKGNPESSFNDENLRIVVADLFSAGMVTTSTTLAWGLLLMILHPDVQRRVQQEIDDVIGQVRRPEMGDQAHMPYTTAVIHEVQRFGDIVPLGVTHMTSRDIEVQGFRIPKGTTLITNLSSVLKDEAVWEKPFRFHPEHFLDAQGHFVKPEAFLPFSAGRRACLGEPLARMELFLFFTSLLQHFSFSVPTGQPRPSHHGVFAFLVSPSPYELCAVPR
Chain of Cytochrome P450 1A2 (Homo sapiens) (P05177 whole entry, looked up): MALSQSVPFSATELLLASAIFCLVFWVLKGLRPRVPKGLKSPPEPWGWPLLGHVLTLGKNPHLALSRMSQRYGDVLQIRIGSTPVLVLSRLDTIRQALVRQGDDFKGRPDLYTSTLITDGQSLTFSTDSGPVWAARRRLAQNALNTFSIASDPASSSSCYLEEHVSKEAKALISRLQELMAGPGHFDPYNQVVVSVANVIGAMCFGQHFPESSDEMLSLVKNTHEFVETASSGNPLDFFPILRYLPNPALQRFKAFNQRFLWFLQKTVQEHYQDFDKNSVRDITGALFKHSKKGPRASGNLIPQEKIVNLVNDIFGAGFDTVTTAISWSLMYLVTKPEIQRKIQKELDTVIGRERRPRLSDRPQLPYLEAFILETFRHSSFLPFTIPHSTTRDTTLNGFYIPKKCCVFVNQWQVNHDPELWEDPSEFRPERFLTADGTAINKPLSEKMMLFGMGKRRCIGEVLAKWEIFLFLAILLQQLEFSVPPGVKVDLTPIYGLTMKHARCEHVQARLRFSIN
Chain of Cytochrome P450 2C19 (Homo sapiens) (P33261 whole entry, looked up): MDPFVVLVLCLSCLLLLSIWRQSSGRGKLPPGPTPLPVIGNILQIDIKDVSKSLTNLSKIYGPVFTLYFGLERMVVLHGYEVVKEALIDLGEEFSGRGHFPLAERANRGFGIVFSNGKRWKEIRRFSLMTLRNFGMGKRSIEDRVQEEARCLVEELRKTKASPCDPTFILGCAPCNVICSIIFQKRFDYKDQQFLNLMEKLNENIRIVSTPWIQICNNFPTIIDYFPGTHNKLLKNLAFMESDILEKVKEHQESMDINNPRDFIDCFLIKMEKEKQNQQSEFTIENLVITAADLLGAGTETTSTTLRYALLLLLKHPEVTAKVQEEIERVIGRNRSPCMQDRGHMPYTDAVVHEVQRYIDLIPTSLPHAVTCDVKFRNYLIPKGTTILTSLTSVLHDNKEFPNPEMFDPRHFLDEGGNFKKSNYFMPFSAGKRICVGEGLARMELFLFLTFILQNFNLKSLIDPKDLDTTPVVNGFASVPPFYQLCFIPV
Chain of Cytochrome P450 2C9 (Homo sapiens) (P11712 whole entry, looked up): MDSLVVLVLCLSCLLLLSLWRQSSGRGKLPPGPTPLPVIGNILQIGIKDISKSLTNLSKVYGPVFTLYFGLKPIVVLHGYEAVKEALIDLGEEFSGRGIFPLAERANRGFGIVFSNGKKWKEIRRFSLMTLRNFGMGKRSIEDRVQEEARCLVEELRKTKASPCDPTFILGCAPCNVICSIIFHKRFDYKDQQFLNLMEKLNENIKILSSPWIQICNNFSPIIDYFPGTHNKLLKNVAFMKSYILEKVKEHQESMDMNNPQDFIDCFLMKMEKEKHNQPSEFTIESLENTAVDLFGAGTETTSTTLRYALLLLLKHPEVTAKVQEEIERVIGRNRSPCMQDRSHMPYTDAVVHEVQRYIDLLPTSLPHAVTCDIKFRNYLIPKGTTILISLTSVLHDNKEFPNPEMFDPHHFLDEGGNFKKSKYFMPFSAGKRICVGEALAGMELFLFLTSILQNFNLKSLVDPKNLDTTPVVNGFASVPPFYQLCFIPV
Chain of 3',5'-cyclic-AMP phosphodiesterase 4B (Homo sapiens) (Q07343 whole entry, looked up): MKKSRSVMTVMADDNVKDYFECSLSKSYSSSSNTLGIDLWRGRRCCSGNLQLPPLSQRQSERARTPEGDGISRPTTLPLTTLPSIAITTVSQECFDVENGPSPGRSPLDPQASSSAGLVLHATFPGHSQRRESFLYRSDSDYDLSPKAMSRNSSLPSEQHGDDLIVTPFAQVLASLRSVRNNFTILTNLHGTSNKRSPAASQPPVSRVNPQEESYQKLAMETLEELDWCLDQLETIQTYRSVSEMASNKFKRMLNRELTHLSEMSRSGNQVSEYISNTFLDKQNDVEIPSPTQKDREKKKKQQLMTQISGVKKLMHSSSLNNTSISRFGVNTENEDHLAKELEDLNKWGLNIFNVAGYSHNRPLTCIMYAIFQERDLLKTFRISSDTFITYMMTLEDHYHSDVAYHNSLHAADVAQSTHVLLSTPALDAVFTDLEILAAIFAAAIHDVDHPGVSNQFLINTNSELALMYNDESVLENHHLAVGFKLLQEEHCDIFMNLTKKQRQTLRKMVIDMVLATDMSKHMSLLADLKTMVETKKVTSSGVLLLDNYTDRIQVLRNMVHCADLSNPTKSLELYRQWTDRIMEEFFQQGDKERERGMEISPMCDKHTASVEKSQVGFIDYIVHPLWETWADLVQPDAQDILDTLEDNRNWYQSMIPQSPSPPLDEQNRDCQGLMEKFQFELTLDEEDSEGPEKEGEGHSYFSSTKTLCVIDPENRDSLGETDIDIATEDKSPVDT

For the compound `CC(C)[C@H]1C(=O)N2CCC[C@@H]2[C@]2(O)O[C@@](NC(=O)[C@H]3C=C4c5cccc6[nH]cc(c56)C[C@H]4N(C)C3)(C(C)C)C(=O)N12`, the figures for the Potency in test [1], in [2] and in test [3] were 31.6 µM (active), > 46 µM and > 46 µM, respectively. Besides, in [4], the Potency entry is “inactive”.

Turning to `Nc1ccccc1C(=O)OCCc1ccccc1`, the Potency in [5], in test [6] and in test [7] was > 92 µM throughout. Also, the caspase-3 activation in [8] is -20.4%. The Potency entry in [9], in test [10], in test [11] and in [12] was “inactive” throughout. Also, the max response in test [13] is 0.51%.

With `CN(C)c1ccc(N=O)cc1`, the Potency was > 92 µM in [5]; 42.1 µM (active) in test [6]; 7.28 µM (active) in test [7]; 5.01 µM (active) in test [10]; 6.31 µM (active) in test [11]; 1.26 µM (active) in test [12]. Moreover, the call in [14] was inactive. In [8], the caspase-3 activation is -9.93%. Besides, the Potency result in test [15] was “inactive”.

In the case of `CCC/C=C(\CCC)C(NP(=O)(c1ccccc1)c1ccccc1)c1ccccc1` (configuration not stated), the Potency was 15.8 µM (active) in [1] and 6.31 µM (active) in [15]. Moreover, in test [14], the call was inactive. Further, the Potency result in test [9] is “inactive”.

Consider `C[C@]12Cc3cn4c(nc3C=C1CC[C@H]1[C@@H]2CC[C@@]2(C)[C@H]1CC[C@@]2(O)C#N)nc1ccccc14`, for which the Potency in test [1] is 15.8 µM (active); in test [2] it was > 46 µM; in test [3], > 46 µM. For the same compound, the outcome in test [16] was inactive. Moreover, in [15], the Potency result was “inactive”.

For `CN(CCc1ccc(Cl)c(Cl)c1)[C@H]1CCCC[C@H]1N1CCCC1`, the figures for the Potency in [1], in test [3] and in [4] were 31.6 µM (active), > 46 µM and 0.0063 µM (active), respectively. The Potency entry in test [9] is “inactive”.

For `CC(C)CC(C)Nc1ccc(Nc2ccccc2)cc1` (configuration not stated), the Potency was > 92 µM in test [5], 50.1 µM (active) in test [11] and 39.8 µM (active) in [12]. Moreover, in [9], the Potency entry is “inactive”. Besides, the max response in test [13] was -3.35%.

Consider `O=C1C[C@H]2OCCC=C3CN4CC[C@@]56c7ccccc7N1[C@@H]5[C@H]2[C@H]3C[C@@H]46`, for which the Potency result in [1], in test [17], in test [4] and in test [18] was “inactive” each time. Moreover, the Potency in test [3] was > 46 µM. Also, the compound was classed as inactive in test [14].

With `O=C1C2(Cl)C3(Cl)C4(Cl)C(Cl)(Cl)C5(Cl)C3(Cl)C1(Cl)C5(Cl)C24Cl` (configuration not stated), the Potency in test [5] is 26.8 µM (active) and 61.3 µM (active); in test [6], 39.7 µM (active) and 48.6 µM (active); in test [7] it was 33.3 µM (active) and 51.3 µM (active); in [15], 10 µM (active) and 15.8 µM (active); in test [10] it was 31.6 µM (active); in test [11], 39.8 µM (active) and 50.1 µM (active). The Potency in test [12] and in [13] was 50.1 µM (active) in each case. In addition, in [8], the caspase-3 activation was -3.9%. For the same compound, the Potency result in test [9] was “inactive”. The max response in [13] was 5.47%.

For the origin of these results see PubChem BioAssay (NCATS).
